Assay results as given in PubChem BioAssay (NCI).
About 83,000 compounds went through this panel and 20% of them were active in at least one assay; those are over-represented in the sample as a whole.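 Step 1: grow cells in 96-well plates. Step 2: add test compound at a single concentration. Step 3: incubate 48 h. Step 4: record percent growth.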 Values without a mark were called inactive. Activity calls are given as the source filed them. Rule for the calls: active = growth percent below 10; inactive = the rest.

Tests used:
Test in all cases: NCI-60 one-dose screen, 48 h (100 = growth as untreated, 0 = no growth, -100 = all killed)
Conditions in all cases: 10 µM unless noted
SK-MEL-2 melanoma = tested on: SK-MEL-2 melanoma
EKVX NSCLC = tested on: EKVX NSCLC
SN12C renal = tested on: SN12C renal
UO-31 renal = tested on: UO-31 renal
TK-10 renal = tested on: TK-10 renal
ACHN renal = tested on: ACHN renal
CAKI-1 renal = tested on: CAKI-1 renal
MOLT-4 leukemia = tested on: MOLT-4 leukemia
CCRF-CEM leukemia = tested on: CCRF-CEM leukemia
A498 renal = tested on: A498 renal

Row | SMILES | growth (SK-MEL-2 melanoma) | growth (EKVX NSCLC) | growth (SN12C renal) | growth (UO-31 renal) | growth (TK-10 renal) | growth (ACHN renal) | growth (CAKI-1 renal) | growth (MOLT-4 leukemia) | growth (CCRF-CEM leukemia) | growth (A498 renal)
1 | C=C(C)[C@@H]1CC[C@]2(C(=O)N3CCN(C)CC3)CC[C@]3(C)[C@H](CC[C@@H]4[C@@]5(C)CCC(=O)C(C)(C)[C@@H]5CC[C@]43C)[C@@H]12 | 92.1% | 96.3% | 75.7% | 66.7% | 102% | 77.4% | 93.5% | 51.6% |  | 
2 | CCOC(=O)N1CCN(CCCCl)CC1 | 103% | 98.2% | 99% | 89.5% | 92.1% | 97.4% | 101% | 98.7% |  | 
3 | S=c1[nH]cccc1-c1nnc2n1Nc1nc3ccc(Cl)cc3cc1CS2 | 96.1% | 93.1% | 102% | 79.6% | 111% | 101% | 81.8% | 92.3% |  | 
4 | O=C(O)/C=C\C(=O)N1C/C(=C\c2ccccc2Cl)C(=O)/C(=C/c2ccccc2Cl)C1 | 37% | 40.1% | -30.7% (active) | -64.9% (active) | 0.472% (active) | 20.3% | 0.997% (active) | 4.86% (active) | 3.66% (active) | 
5 | COc1ccc(C2=C(c3ccccc3)c3ccc(OC(C)=O)cc3OC2(C)C)cc1 | 94.9% | 82.3% | 93% | 90.6% | 116% | 76.3% | 67.8% | 4.69% (active) |  | 
6 | NC(=S)N/N=C/c1ccc(OC(=O)COc2cc(Cl)c(Cl)cc2Cl)cn1 | 59.1% | 106% | 43.9% | 22.1% | 92.5% | 18.4% | 36.4% | 31.3% |  | 
7 | CC1(C)NCCC[C@]2(C)[C@H]3CC=C4[C@@H]5C[C@@](C)(CO)CC[C@]5(C)CC[C@@]4(C)[C@]3(C)CC[C@@H]12 | 48.4% | 86.5% | 62.1% | 69.3% | 63.3% | 54.3% | 76.7% | 33.8% |  | 
8 | CN(C)C(=O)c1cc2cnc(Nc3ccc(-c4csc5c(=O)cc(N6CCOCC6)oc45)cc3)nc2n1C1CCCC1 | -58.6% (active) | -19.5% (active) | 4.35% (active) | -5.39% (active) | -10% (active) | 1.06% (active) | -50.8% (active) | -32% (active) | -14.4% (active) | 
9 | COc1ccc(-n2cc(-c3cc(OC)c(OC)c(OC)c3)n(C(C)=O)c2=O)cc1 | 93.2% | 88% | 93.4% | 77.2% | 105% | 97.7% | 53.7% | 103% |  | 
10 | CCOC(=O)C1=C(C)NC(C)=C(C(=O)OCC)C1c1cc(Br)c(O)c(OC)c1 | -7.22% (active) | 42.5% | 48.5% | 40.3% | 34.1% | 61.3% | 30.1% | 44.8% | 19.9% | 
11 | COc1ccc(C(=O)c2cc3c(N)c(C(=O)Nc4ccc(Cl)cc4)sc3nc2C)cc1 | 68.5% | 86.1% | 89.9% | 79% | 82% | 74.7% | 66.3% | 82.6% | 73.9% | 
12 | C[C@H]1[C@H](C)CC[C@]2(CO)CC[C@]3(C)C(=CC[C@@H]4[C@@]5(C)Cc6c([nH]c7ccccc67)C(C)(C)[C@@H]5CC[C@]43C)[C@H]12 | 85.2% | 75.5% | 55.6% | 74.3% | 86.3% | 60.8% | 73.2% | 67% |  | 
13 | CCCCCCc1nc2nc(Cl)c(Cl)nc2[nH]1 | 63.4% | 52.6% | 60.8% | 52.6% | 76.9% | 67.4% | 39.1% | 49% |  | 
14 | O=C(O)CNC(=O)CN1C(=O)c2ccccc2C1=O | 114% | 103% | 99.1% | 86.3% | 104% | 103% | 95.9% | 91.8% |  | 
15 | Nc1nc(SN=Nc2ccc(S(N)(=O)=O)cc2)c2[nH]cnc2n1 | -3.49% (active) | 28.6% | 24.2% | 22.5% | -9.94% (active) | 15.9% | 1.85% (active) | -1.6% (active) |  | 
16 | COc1ccc(C(=O)c2cc3c(N)c(C(=O)Nc4cccc(Cl)c4C)sc3nc2C)cc1 | 36.9% | 39.6% | 20.3% | 21.7% | 50.9% | 24.1% | 15.6% | 8.51% (active) | 5.42% (active) | 
17 | CC(O)(CO)c1ccccc1 (stereo not drawn) | 106% | 96.3% | 98.8% | 91% | 110% | 95.2% | 104% | 110% |  | 
18 | CCn1ccnc1C(=O)/C=C/c1ccc(CC(=O)Nc2ccc(F)cc2)cc1 | 97.8% | 55.2% | 26.2% | 39.8% | 66.3% | 63.6% | 34.1% | 24.2% |  | 
19 | C/C(=C(/c1ccccc1)c1ccc(OCC(O)CNCCN2CCOCC2)cc1)c1ccccc1 (stereo not drawn) | 94.9% | 82.8% | 76.1% | 69.2% | 73.5% | 81.4% | 67.9% | 41% | 56.5% | 
20 | Cc1[nH]c(C(=O)Nc2ccccc2OCc2cccc(C(=O)NCCN)c2)c(Cl)c1Cl | 107% | 89.1% | 58% | 75% | 138% | 101% | 85.6% | 40.3% |  | 
21 | Cc1ccc(-c2csc(/N=C3\C(=O)Nc4ccccc43)n2)cc1 | -51.2% (active) | 33.6% | 23.4% | 42% | 8.33% (active) | 36.7% |  | -19.5% (active) | 6.64% (active) | 5.79% (active)
22 | C=C1C(=O)O[C@H]2[C@H]1CC/C(COC(=O)CCCc1c[nH]c3ccccc13)=C\CC[C@@]1(C)O[C@@H]21 | 88.4% | 74.3% | 54.8% | 58.5% | 94.7% | 59.5% |  | 3.73% (active) | 1.43% (active) | 103%
23 | CN(C)CCCn1c2c(c3ccc(-c4ccn[nH]4)cc3c1=O)C(=O)c1ccccc1-2 | 121% | 34.2% | 5.41% (active) | 25.5% | 54.4% | -28.9% (active) |  | -0.72% (active) | 0.484% (active) | 52.4%
24 | COc1ccc2c(/C=C3/C(=O)NC(=S)NC3C)cc(=O)oc2c1 (stereo not drawn) | 86.8% | 101% | 97.7% | 88.3% | 93.5% | 108% |  | 90.5% | 93.2% | 91.5%
25 | Nc1ccccc1NC(=O)c1ccc(CN2CCC/C(=C\c3cccc(Cl)c3)C2=O)cc1 | 11.1% | 20.4% | 5.8% (active) | 22.6% | 4.89% (active) | 5.98% (active) |  | 1.63% (active) | 4.02% (active) | -11% (active)
26 | CCCCCCC/C=C/[C@H]1O[C@]2(O)C(=O)C=C3C[C@@H](O[C@@H]4O[C@H](CO)[C@@H](O)C(O)[C@@H]4O)C[C@@H]3[C@H]2C=C1C (stereo partly drawn) | -28.5% (active) | 72.4% | 1.69% (active) | -88.1% (active) | 4.93% (active) | -4.43% (active) |  | -6.66% (active) | 9.27% (active) | 71.2%
27 | O=C(N/N=C/c1cccc(O)c1)c1ccccc1Nc1cccc(C(F)(F)F)c1 |  | 69.9% | 93.5% | 58% | 97.5% | 95.4% | 36.9% |  | 3.83% (active) | 92.3%
